Most compounds without a hit are left out; they make up all but 2.9% or so of the library.
PAFAH2 FP inh = inhibitors of human PAFAH2 | Q99487 | recombinant PAFAH2, FP-rhodamine activity probe, fluorescence polarization | inhibition, % at 3.39 µM | 0.99% of 340,000 active;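 active means inhibition above the mean over all tested compounds plus 3 SD, cut at about 30% in these data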;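 further: inhibitors block probe labeling of enzyme so polarization drops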
ZTA DNA inh = ZTA (EBV) inhibition in EBNA-1 counter-screen. 0.15% of 320,000 active. P03206. inhibition, % at 11 µM. ZTA-DNA binding, fluorescence polarization; in the data active means inhibition above about 33%
Target sequence (P03206 whole entry, looked up): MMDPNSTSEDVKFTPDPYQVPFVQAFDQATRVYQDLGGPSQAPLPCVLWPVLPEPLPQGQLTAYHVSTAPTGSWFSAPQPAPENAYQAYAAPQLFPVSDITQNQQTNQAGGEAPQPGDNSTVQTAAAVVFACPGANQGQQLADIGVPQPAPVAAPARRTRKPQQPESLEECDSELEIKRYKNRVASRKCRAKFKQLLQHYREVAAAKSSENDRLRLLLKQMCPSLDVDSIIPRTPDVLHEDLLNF
pPAFAH FP inh = inhibitors of human plasma PAF acetylhydrolase (pPAFAH) | Q13093 | recombinant pPAFAH, FP-rhodamine probe fluorescence polarization | inhibition, % at 3.39 µM | 1.5% of 330,000 active;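 active means inhibition above the mean inhibition across the screen plus 3 SD, cut at about 25% in these data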;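 further: inhibitors block binding of the rhodamine activity-based probe so polarization drops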
EBNA-1 inh = blocks EBNA-1 binding to DNA | EBNA-1 DNA binding, fluorescence polarization | inhibition, % at 14.8 µM | 0.34% of 300,000 active | AID 1950; in the data active means inhibition above about 28%
PAFAH1B3 FP inh = inhibitors of human PAFAH1B3; Q15102; recombinant PAFAH1B3, FP-rhodamine probe, fluorescence polarization; inhibition, % at 3.39 µM; 0.28% of 340,000 active; AID 492972;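 active means inhibition above the screen-wide average of all tested compounds plus 3 SD, cut at about 25% in these data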
PAFAH1B2 inh = inhibitors of human PAFAH1B2. 1.2% of 340,000 active. inhibition, % at 3.39 µM. recombinant PAFAH1B2, FP-rhodamine activity probe, fluorescence polarization. AID 492953. P68402;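 active means inhibition above the mean of all tested compounds plus 3 SD, cut at about 24% in these data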
PAFAH2 confirm = confirmation of human PAFAH2 inhibitors | shares compounds with PAFAH2 FP inh | 65% of 2,300 active | recombinant PAFAH2, FP-rhodamine activity probe, fluorescence polarization | inhibition, % at 3.39 µM;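 active means mean inhibition over three repeats above a set limit taken from the earlier primary screen, cut at about 30% in these data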;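 further: inhibitor blocks binding of rhodamine activity probe so polarization falls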
PAFAH1B3 confirm = PAFAH1B3 (human) inhibition, confirmed; 30% of 390 active; shares compounds with PAFAH1B3 FP inh; inhibition, % at 3.39 µM; recombinant PAFAH1B3, FP-Rh activity-based probe, fluorescence polarization;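 active means average inhibition over triplicate runs above the hit cutoff set in the earlier primary screen, cut at about 25% in these data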
Numbers stand for hits; – = inactive; · = not tested or not shown.

SMILES | PAFAH2 FP inh | ZTA DNA inh | pPAFAH FP inh | EBNA-1 inh | PAFAH1B3 FP inh | PAFAH1B2 inh | PAFAH1B3 confirm | others
COc1ccc(CN2C(=O)CC(=O)NC2=O)cc1 | – | – | – | – | – | – | ·
COC(=O)C1=C(c2ccc(F)cc2F)C[C@@H]2CC[C@H]1N2C | – | – | – | · | – | – | ·
c1ccc(OCC2CO2)cc1 (configuration not stated) | – | – | – | · | – | – | ·
O=C(COc1ccccc1F)N1CCN(CCN2C(=O)c3cccc4cccc(c34)C2=O)CC1 | – | – | – | – | 28 | – | –
COc1cc2c(cc1OC)-c1c(OC)c(OC)cc3c1[C@H](C2)N(C)CC3 | – | – | – | – | 34 | – | –
CCCCCn1c(NC(=O)c2ccco2)c(C(=O)OCC)c2nc3ccccc3nc21 | – | – | – | – | 55 | – | 50
c1cncc(C2Nc3cccc4cccc(c34)N2)c1 | – | – | – | – | 36 | – | –
CCC(C)N1C(=O)/C(=C\c2cc3c4c(c2)CCCN4CCC3)C(=O)NC1=S (configuration not stated) | 36 | – | – | – | – | – | · | PAFAH2 confirm=–
O=C1CC(=O)N(c2ccccc2)C(=O)N1 | – | · | · | · | – | – | ·
O=C1NC(=O)C(Nc2ccc(Cl)c(Cl)c2)C(=O)N1 | – | · | · | · | – | – | ·
CN1CC[C@@]2(C)c3cc(O)ccc3N(C)[C@@H]12 | – | · | · | · | 40 | – | –
CCC(C)N1C(=O)/C(=C\c2ccc(N3CCCCCC3)cc2)C(=O)NC1=S (configuration not stated) | – | – | – | – | – | – | ·
Nc1c(C(=O)NC2CCCC2)c2nc3ccccc3nc2n1CC1CCCO1 (configuration not stated) | – | – | – | – | 26 | – | –
Cc1ccc(C(=O)NC(O)C(Cl)(Cl)Cl)cc1 (configuration not stated) | – | – | – | – | – | – | ·

Screens (PubChem)
